From PubChem BioAssay
MEKK3 PB1 HTS: modulators of MEKK3-MEK5 PB1 binding, primary screen, biochemical, wildtype MEKK3, multiplex bead flow cytometry, Alexa488-MEK5; AID 1529, 2009; Mitogen-activated protein kinase kinase kinase 3 (Homo sapiens), Q99759; hit rate 1.4% among 290,000; bead-based flow cytometry, Alexa488-MEK5 binding to MEKK3; actives lie on both sides; 0 = blocked by unlabeled MEK5, 100 = vehicle; binding response (% of control), % at 10 µM;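 active = binding response more than 3 SD above or below the average of its plate-row segment, actives on both sides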;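 also: Alexa488 bead fluorescence after subtracting the streptavidin-only scavenger bead signal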
Target sequence (Q99759 whole entry, looked up): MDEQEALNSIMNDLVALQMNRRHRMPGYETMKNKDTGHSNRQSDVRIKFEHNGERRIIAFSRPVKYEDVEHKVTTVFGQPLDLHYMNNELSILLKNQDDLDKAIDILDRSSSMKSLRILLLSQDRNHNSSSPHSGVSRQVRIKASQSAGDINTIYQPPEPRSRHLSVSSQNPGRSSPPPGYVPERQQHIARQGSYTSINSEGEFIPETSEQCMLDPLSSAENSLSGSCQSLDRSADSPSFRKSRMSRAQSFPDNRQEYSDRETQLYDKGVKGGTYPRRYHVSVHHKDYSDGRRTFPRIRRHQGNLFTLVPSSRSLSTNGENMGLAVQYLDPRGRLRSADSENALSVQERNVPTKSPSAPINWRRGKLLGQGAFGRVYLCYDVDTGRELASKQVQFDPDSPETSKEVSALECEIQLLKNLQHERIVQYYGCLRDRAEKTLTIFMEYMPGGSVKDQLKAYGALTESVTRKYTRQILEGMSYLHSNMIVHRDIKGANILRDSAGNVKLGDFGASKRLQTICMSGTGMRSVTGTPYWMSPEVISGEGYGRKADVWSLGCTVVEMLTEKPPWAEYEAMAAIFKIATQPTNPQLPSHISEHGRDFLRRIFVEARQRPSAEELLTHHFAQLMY
Arbovirus anti: antivirals against arbovirus infection, primary screen, cell-based, full library, 10K replicate subset; arbovirus infection cell-based antiviral screen; inhibition, % at 10 µM; hit rate 0.37% among 200,000; in the data active = inhibition above about 30%
MEKK2wt PB1 HTS: modulators of MEK5 binding to wildtype MEKK2, primary screen, biochemical, multiplex bead flow cytometry, Alexa488-MEK5; Mitogen-activated protein kinase kinase kinase 2 (Homo sapiens), Q9Y2U5; Alexa488-MEK5 binding to MEKK2 WT; actives lie on both sides; binding response (% of control), % at 10 µM; hit rate 1.1% among 290,000; in the data active = binding response below about 67% or above about 130%
MEKK2 mut-MEK5: MEK5 binding signal on mutant MEKK2 PB1, primary screen, biochemical, multiplex bead flow cytometry, Alexa488-MEK5 | Alexa488-MEK5 binding to MEKK2 mutant | percent response, % at 10 µM | hit rate 0.35% among 290,000 | AID 1530, 2009; in the data active = percent response above about 24%, passing the limit was not always enough
Pf gamet viab: late stage P. falciparum gametocyte viability inhibitors, primary screen, ATP luminescence, HTS. P. falciparum stage V gametocytes, 24 h. inhibition, % at 10.9 µM. hit rate 0.065% among 150,000;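 active = inhibition above the mean plus 3 SD of compounds within the control limits, set per campaign, cut at about 38% in these data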;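 also: 0% = DMSO wells and 100% = medium only without gametocytes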
MEKK2wt confirm: modulators of MEK5 binding to wildtype MEKK2, confirmation, biochemical, single concentration, multiplex bead flow cytometry | shares compounds with MEKK3 PB1 HTS | Alexa488-MEK5 binding to MEKK2 WT; actives lie on both sides | binding response (% of control), % at 10 µM | hit rate 2.4% among 5,900 | AID 1892, 2009; in the data active = binding response below about 16% or above about 210%; inactive = in between
MEKK2mut-MEK5: mutant MEKK2 PB1-MEK5 binding signal retest – biochemical, single concentration, multiplex bead flow cytometry, confirmation; shares compounds with MEKK3 PB1 HTS; Alexa488-MEK5 binding to MEKK2 mutant; percent response, % at 10 µM; hit rate 2% among 5,900; AID 1893, 2009; in the data active = percent response mostly above about 71%, no sharp cut-off; inactive = mostly below about 38%;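 also: higher means compound restores mutant binding toward wildtype level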
MEKK3-MEK5 inh: MEKK3 wild-type PB1 binding to MEK5, inhibitors, confirmation, biochemical, bead multiplex flow cytometry, single concentration, wildtype; AID 1894, 2009; shares compounds with MEKK3 PB1 HTS; binding response (% of control), % at 10 µM; Alexa488-MEK5 binding to MEKK3; stronger effect = lower value; hit rate 1.8% among 5,900;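 active = binding response below 72% of control, or above a set upper limit, though filed actives all read lower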;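 also: 100% = DMSO only wells and 0% = binding blocked by excess unlabeled MEK5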
Starred values were filed as active, the others as inactive; x = no result shown; ! = not confirmed by another sample; [ ] = remark or other dose. A selection: hits, their analogues and other compounds. The true share with any hit is near 2.4%.

SMILES | MEKK3 PB1 HTS | Arbovirus anti | MEKK2wt PB1 HTS | MEKK2 mut-MEK5 | Pf gamet viab | MEKK2wt confirm | MEKK2mut-MEK5 | MEKK3-MEK5 inh
CCN(CC)S(=O)(=O)c1cccc(NC(=O)CC2CCCC2)c1 | 103 | x | 105 | 3 | x | x | x | x
Cc1cc(NC(=O)CSc2nnc(N)s2)c([N+](=O)[O-])cc1C | 65*[inhibitor] | 4 | 77 | -4 | x | 97 | -2 | 99
COc1ccccc1C1c2ccc3ccccc3c2Oc2ncn(CCCO)c(=N)c21 (centres undefined) | 100 | x | 121 | 6 | x | x | x | x
O=C(CN1CCCN(S(=O)(=O)c2ccc(Br)cc2)CC1)Nc1ccc2c(c1)OCO2 | 1.0*[inhibitor] | -15 | 0.0*[inhibitor] | -9 | x | 105 | -2 | 97
CCN(CC)c1ccc(C=N/C(C#N)=C(\N)C#N)cc1 | 1.0*[inhibitor] | -8 | x | -10 | x | 83 | -9 | 85
O=C(NC1CCCCCC1)C1c2ccccc2C(=O)N1Cc1cccs1 (centres undefined) | 84 | -7 | 85 | -5 | -20 | x | x | x
Nc1nc(C23CC4CC(CC(C4)C2)C3)[nH]c(=O)n1 | 97 | x | 98 | 1 | 19 | x | x | x
COc1ccc(-n2c(=S)[nH]c3cc(C(=O)Nc4ccccc4OC)ccc3c2=O)cc1 | 132* | -15 | 103 | -1 | -15 | 98 | -1 | 97
O=C(NCC(=O)N1CCN(Cc2ccccc2)CC1)c1ccc(Cl)cc1 | 103 | x | 105 | 4 | x | x | x | x
CSc1cccc(CN2CCN(Cc3ccccc3)C(CCO)C2)c1 (centres undefined) | 48*[inhibitor] | -13 | 58 | -15 | 8 | 101 | 4 | 101
CCNCC(=O)N1c2ccccc2CCc2ccc(NC(C)=O)cc21 | 93 | 7 | 102 | -3 | x | x | x | x
O=C(c1ccco1)N1CCN(C(=O)c2ccc(COc3ccc4c(c3)CCC4)o2)CC1 | 0.0*[inhibitor] | -15 | -4.0*[inhibitor] | -9 | -5 | 98 | -1 | 99
Cc1ccc2c(cnn2C(=O)CCC(=O)N2CCCCC2)c1 | 100 | x | 104 | 2 | x | x | x | x
Cc1ccc([C@@H]2[C@@H]3C(=O)N(c4ccccc4)C(=O)[C@@H]3[C@]3(C)C(=O)N(CC4CC4)CC(=O)N23)o1 | 97 | x | 99 | -2 | x | x | x | x
CCOc1ncccc1C(=O)OCC(=O)Nc1ccc(C)c(S(=O)(=O)N(C)C)c1 | 73*[inhibitor] | 3 | 82 | -10 | -13 | 100 | 2 | 99
C#CCOCCOCCOCCNc1nc(N2CCN(C(=O)[C@H]([C@@H](C)CC)n3cc([C@@H](N)CO)nn3)CC2)nc(N2CCN(C(=O)[C@H]([C@@H](C)CC)n3cc([C@@H](N)CC(C)C)nn3)CC2)n1 | 112 | 8 | 139* | 27 | x | 115 | 6 | 101
CCN1C(c2ccccc2)=C(c2ccccc2)S/C1=C\C=C1/SC(=S)N(C)C1=O | 33*[inhibitor] | x | -8.0* | -22 | x | 46 | -44 | 70*
CN(C)CCOC(=O)c1ccc2[nH]c3c(c2c1)CSCC3 | 108 | x | 194* | 39 | -20 | 102 | -4 | 104
COc1cnc(SC)nc1Nc1ccc(C#N)cc1 | 106 | x | 101 | 6 | x | x | x | x
CCOc1ccc(C(C#N)N2CCOCC2)cc1OC (centres undefined) | 2.0*[inhibitor] | 0 | 2.0*[inhibitor] | -21 | x | 103 | -2 | 104
CC1NC(=O)NC1CCCCCC(=O)NCCc1ccccc1 (centres undefined) | 1.0*[inhibitor] | 11 | -2.0*[inhibitor] | -21 | x | 111 | 3 | 104
Cc1ccccc1CSc1nnc(C)c(=O)n1N | 86 | 1 | 89 | -4 | x | x | x | x
Cc1ccccc1C(=O)Nc1nnc(CC(=O)N/N=C/c2ccncc2)s1 | 85 | x | 85 | -8 | 14 | x | x | x
CCC1(C)Cc2c(C#N)c(N)sc(=S)c2CO1 (centres undefined) | 95 | 4 | 60*[inhibitor] | -5 | x | 82 | -10 | 98
COc1ccc(NS(=O)(=O)c2cccc(C(=O)NC3CCN(Cc4ccccc4)CC3)c2)cc1 | 77*[inhibitor] | x | 110 | -4 | x | 120 | 7 | 105
SMILES | MEKK3 PB1 HTS | Arbovirus anti | MEKK2wt PB1 HTS | MEKK2 mut-MEK5 | Pf gamet viab | MEKK2wt confirm | MEKK2mut-MEK5 | MEKK3-MEK5 inh
Cc1nnc(SCC(=O)NCc2ccccc2Cl)n(N)c1=O | 130* | -13 | 107 | 1 | -2 | 111 | 7 | 102
Cc1cc(C)cc(NC(=S)NCc2ccncc2)c1 | 102 | 3 | 105 | 7 | 7 | x | x | x
CCOc1ccc2nc(NC(=O)C3=NNC(=O)CC3)sc2c1 | 81 | -10 | 93 | -5 | 19 | x | x | x
CC(=O)N(C)c1ccc(NC(=O)Nc2ccc(C)c(C)c2)cc1 | 104 | -3 | 107 | 5 | -14 | x | x | x
Cc1c(C(N)=O)sc(N)c1C(=O)OC(C)C | 122* | -5 | 118 | 8 | x | 103 | 0 | 106
COc1ccc(N2CCN(C(=O)c3cc(C)oc3C)CC2)cc1 | 97 | x | 103 | 4 | x | x | x | x
O=C(/C=C/c1ccco1)NC(=S)Nc1ccc(N2CCCC2)cc1 | 142* | 10 | 103 | 0 | -18 | 92 | -9 | 96
CC(C)CNC(=O)COC(=O)c1cc(Cl)cc(Cl)c1N | 98 | 5 | 98 | 0 | x | x | x | x
O=C(Nc1cccc(-c2cccc(Cl)c2)c1)C1CCN(Cc2ccccn2)CC1 | 110 | x | 140* | 23 | x | 195 | 61 | 110
CC1(C)Cc2nc(N3CCOCC3)c(C#N)cc2CO1 | 112 | 7 | 106 | 2 | x | x | x | x
CC(C)CCNc1ncnc2c1nnn2Cc1ccccc1 | 103 | x | 106 | 3 | -2 | x | x | x
CC(=O)Nc1ccc(Nc2cc(N3CCOCC3)c3nonc3c2[N+](=O)[O-])cc1 | 45*[inhibitor] | -5 | 49 | -17 | 14 | 101 | -1 | 103
OCc1nnc2c3ccccc3c(-c3ccccc3)nn12 | 122* | 3 | 118 | 10 | -6 | 106 | 8 | 103
CC(=O)c1cccc(CN2CCCC(CCC(=O)NCc3ccc(C)o3)C2)c1 (centres undefined) | 100 | -4 | 97 | -5 | -9 | x | x | x
NC(=O)CSc1nc2cc([N+](=O)[O-])ccc2n1-c1cccc(C(F)(F)F)c1 | 133* | -21 | 109 | 1 | -14 | 106 | 4 | 106
CCCCCCCCC[n+]1cccc2c3ccccc3ccc21 | 106 | -36 | 135* | 19 | x | 150 | 29 | 105
